# Experimental data from article PMC7862700, “An all-to-all approach to the identification of sequence-specific readers for epigenetic DNA modifications on cytosine”.
# Experiments:
# Test in all cases: DAPPL (digital affinity profiling via proximity ligation, sequencing); 10 mM Tris-HCl pH 7.5, 50 mM NaCl, 1 mM DTT, 4% glycerol, room temperature, 30 min; GST-TFs on glutathione beads, 16-mer random dsDNA library, 0.1% formaldehyde crosslink after washing; high values mean tight binding
# Conditions in all cases: protein: recombinant; tags: N-terminal GST; dsDNA, one strand shown
# ETV2 = molecular target: T1, ETV2 (Homo sapiens, UniProt O00321 1-342)
# T1 sequence: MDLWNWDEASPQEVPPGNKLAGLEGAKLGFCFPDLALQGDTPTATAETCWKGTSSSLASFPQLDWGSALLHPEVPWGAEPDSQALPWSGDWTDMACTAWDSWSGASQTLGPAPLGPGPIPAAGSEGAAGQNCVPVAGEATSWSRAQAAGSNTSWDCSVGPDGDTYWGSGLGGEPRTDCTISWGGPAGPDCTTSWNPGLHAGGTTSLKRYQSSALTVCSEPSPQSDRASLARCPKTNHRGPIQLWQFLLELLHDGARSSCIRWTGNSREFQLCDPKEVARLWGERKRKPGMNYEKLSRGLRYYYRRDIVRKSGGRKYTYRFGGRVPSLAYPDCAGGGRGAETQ
# How it was run: (§1)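 A tag-only sample was pooled with DNA-barcoded human transcription factors that had been expressed in yeast as GST fusions and captured on glutathione beads. The pools were incubated for 30 min at room temperature with 200 nmole of a random double-stranded 16-mer DNA library in Tris/NaCl/DTT/glycerol buffer, then washed, crosslinked with 0.1% formaldehyde, proximity-ligated (BsaI/T4 ligase, 1 h, 37 °C), PCR-amplified and sequenced on an Illumina NextSeq500. Binding signal is each hexamer's read frequency for a factor divided by its frequency for the tag-only sample.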
# ELF3 = molecular target: T2, ELF3 (Homo sapiens, UniProt P78545 1-371)
# T2 sequence: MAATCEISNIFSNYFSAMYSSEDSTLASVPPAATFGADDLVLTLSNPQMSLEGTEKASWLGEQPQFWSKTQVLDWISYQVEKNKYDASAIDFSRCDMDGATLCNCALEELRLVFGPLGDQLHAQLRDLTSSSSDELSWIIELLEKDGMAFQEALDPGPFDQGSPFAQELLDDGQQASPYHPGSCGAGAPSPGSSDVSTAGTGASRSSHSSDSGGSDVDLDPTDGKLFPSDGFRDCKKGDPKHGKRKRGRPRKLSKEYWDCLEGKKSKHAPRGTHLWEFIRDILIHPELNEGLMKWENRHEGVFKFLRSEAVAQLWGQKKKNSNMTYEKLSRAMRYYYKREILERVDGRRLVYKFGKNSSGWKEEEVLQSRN
# How it was run: as §1
# ETV1 = ETV1 (Homo sapiens, UniProt P50549 1-477)
# How it was run: as §1
# ERF = molecular target: T3, ERF (Homo sapiens, UniProt P50548 1-548)
# T3 sequence: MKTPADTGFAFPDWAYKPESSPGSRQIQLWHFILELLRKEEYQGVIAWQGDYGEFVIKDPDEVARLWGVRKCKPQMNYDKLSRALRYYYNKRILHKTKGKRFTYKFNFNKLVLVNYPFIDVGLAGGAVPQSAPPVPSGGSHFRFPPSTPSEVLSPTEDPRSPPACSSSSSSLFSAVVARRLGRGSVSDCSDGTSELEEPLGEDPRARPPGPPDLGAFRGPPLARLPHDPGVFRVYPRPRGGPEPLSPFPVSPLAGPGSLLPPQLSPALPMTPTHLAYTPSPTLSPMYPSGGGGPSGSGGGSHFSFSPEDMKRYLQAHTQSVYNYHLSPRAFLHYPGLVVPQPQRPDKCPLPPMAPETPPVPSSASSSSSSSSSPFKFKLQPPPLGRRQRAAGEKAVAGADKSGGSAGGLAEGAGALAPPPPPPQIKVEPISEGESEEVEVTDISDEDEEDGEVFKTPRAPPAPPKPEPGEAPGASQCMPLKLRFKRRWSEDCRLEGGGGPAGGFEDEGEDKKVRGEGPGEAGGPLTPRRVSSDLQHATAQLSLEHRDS
# How it was run: as §1
# ETV3L = molecular target: T4, ETV3L (Homo sapiens, UniProt Q6ZN32 1-361)
# T4 sequence: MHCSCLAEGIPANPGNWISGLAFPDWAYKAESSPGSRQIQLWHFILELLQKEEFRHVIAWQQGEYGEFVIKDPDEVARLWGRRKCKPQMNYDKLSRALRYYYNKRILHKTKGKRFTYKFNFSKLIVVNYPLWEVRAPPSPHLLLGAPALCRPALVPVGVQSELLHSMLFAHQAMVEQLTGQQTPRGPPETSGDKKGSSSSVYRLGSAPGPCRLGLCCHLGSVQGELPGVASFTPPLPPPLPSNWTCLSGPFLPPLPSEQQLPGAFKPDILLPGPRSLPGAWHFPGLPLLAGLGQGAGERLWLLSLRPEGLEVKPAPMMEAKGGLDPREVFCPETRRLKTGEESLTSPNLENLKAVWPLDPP
# How it was run: as §1
# ETS2 = molecular target: T5, ETS2 (Homo sapiens, UniProt P15036 1-469)
# T5 sequence: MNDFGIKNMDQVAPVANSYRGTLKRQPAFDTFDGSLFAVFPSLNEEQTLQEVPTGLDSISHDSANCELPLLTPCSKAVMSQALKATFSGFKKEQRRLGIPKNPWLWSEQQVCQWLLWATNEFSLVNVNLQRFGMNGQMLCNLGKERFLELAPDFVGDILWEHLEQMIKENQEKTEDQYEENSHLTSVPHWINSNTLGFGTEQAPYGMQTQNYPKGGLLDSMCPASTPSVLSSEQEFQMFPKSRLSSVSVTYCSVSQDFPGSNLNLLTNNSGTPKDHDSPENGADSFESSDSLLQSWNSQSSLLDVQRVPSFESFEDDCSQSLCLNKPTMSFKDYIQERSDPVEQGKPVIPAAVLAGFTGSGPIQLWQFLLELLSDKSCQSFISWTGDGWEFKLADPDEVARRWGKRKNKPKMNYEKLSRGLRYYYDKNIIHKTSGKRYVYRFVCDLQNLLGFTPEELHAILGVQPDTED
# How it was run: as §1
# SPDEF = molecular target: T6, SPDEF (Homo sapiens, UniProt O95238 1-335)
# T6 sequence: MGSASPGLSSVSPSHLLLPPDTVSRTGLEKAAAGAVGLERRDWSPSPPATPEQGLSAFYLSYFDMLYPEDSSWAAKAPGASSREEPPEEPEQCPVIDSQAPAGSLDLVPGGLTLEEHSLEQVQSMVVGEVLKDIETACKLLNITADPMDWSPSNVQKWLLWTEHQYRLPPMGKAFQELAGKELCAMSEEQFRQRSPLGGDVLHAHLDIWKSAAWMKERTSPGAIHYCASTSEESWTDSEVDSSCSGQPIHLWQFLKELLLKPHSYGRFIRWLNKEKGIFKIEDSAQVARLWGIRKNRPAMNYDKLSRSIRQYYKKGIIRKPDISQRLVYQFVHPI
# How it was run: as §1
# ETV7 = molecular target: T7, ETV7 (Homo sapiens, UniProt Q9Y603 1-341)
# T7 sequence: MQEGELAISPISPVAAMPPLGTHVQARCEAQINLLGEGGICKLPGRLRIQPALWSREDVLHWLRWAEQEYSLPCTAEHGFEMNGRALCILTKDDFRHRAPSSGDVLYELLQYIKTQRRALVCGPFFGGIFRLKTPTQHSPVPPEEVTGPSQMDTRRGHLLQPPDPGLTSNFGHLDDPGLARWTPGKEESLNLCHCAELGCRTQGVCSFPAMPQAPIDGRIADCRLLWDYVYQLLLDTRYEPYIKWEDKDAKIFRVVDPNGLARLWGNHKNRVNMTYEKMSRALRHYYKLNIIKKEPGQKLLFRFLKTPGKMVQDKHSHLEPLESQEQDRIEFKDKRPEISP
# How it was run: as §1
# ETV3 = molecular target: T8, ETV3 (Homo sapiens, UniProt P41162-2 1-143)
# T8 sequence: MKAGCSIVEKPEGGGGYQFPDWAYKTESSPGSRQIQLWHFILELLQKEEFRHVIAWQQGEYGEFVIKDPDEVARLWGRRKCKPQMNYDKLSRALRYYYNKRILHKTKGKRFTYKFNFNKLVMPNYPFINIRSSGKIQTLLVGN
# How it was run: as §1
# ETV6 = ETV6 (Homo sapiens, UniProt P41212 1-452)
# How it was run: as §1
# ETV1, sequence (P50549 whole entry): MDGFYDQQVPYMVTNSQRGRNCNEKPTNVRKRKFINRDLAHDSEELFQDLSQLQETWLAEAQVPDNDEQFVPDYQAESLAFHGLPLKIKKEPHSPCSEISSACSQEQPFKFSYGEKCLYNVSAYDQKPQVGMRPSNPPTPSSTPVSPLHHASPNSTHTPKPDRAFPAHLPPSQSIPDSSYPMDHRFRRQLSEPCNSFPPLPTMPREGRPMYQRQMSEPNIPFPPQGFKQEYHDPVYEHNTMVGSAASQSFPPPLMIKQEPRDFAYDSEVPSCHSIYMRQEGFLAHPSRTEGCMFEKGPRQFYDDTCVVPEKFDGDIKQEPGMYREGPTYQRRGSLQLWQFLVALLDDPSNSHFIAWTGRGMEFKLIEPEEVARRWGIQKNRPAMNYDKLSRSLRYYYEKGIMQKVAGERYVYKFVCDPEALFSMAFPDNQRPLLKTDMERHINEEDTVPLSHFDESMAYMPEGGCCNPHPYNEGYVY
# ETV6, sequence (P41212 whole entry): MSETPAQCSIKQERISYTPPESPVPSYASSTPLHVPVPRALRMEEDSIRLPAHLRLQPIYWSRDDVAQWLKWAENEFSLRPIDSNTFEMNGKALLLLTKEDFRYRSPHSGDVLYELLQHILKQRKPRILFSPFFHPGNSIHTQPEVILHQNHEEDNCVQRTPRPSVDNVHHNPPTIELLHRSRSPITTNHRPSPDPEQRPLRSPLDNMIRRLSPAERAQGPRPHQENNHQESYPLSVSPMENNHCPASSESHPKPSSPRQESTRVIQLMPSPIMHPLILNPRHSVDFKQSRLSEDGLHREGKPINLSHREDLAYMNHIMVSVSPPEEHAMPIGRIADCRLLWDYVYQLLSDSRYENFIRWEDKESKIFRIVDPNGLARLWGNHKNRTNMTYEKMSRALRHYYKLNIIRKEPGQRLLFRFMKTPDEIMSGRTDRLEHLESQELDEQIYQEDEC
sequence,measurement,setting,value
TCAAGT,binding signal,ETV2,"1.06 fold enrichment (6-mer frequency, TF over GST control)"
same,binding signal,ELF3,"1.13 fold enrichment (6-mer frequency, TF over GST control)"
same,binding signal,ETV1,"1.15 fold enrichment (6-mer frequency, TF over GST control)"
same,binding signal,ERF,"1.06 fold enrichment (6-mer frequency, TF over GST control)"
same,binding signal,ETV3L,"1.12 fold enrichment (6-mer frequency, TF over GST control)"
same,binding signal,ETS2,"1.09 fold enrichment (6-mer frequency, TF over GST control)"
same,binding signal,SPDEF,"1.17 fold enrichment (6-mer frequency, TF over GST control)"
same,binding signal,ETV7,"1.03 fold enrichment (6-mer frequency, TF over GST control)"
same,binding signal,ETV3,"1.1 fold enrichment (6-mer frequency, TF over GST control)"
same,binding signal,ETV6,"1.07 fold enrichment (6-mer frequency, TF over GST control)"
